Active and inactive are the calls of the source.
Key:
[1] = anti-His antibody binders, primary screen, artefact control for SMM control protein annotation, biochemical, small-molecule microarray, 635 nm fluorescence (AID 1128); settings: anti-His Alexa647 antibody binding, higher = more signal;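 further: score merges feature fluorescence with signal-to-noise for each printed compound spot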
[2] = test system: Human papillomavirus type 1a E7 protein (residues 1-88); assay: HPV1a E7 small-molecule binders, primary screen, biochemical, small-molecule microarray, residues 1-88, 635 nm (AID 1129); settings: small-molecule microarray binding, fluorescence 635 nm; higher = more signal
[3] = target: Focal adhesion kinase 1 (Homo sapiens) (UniProt Q05397); assay: small-molecule microarray binders of FAK, primary screen, biochemical, 635/667 nm fluorescence, BSA, DTT (AID 1130); settings: PTK2 binding, 635 nm fluorescence, higher = more signal;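 further: composite of spot emission at 667 nm and signal to noise over triplicate slides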
Focal adhesion kinase 1 (Homo sapiens), sequence (Q05397 whole entry, looked up): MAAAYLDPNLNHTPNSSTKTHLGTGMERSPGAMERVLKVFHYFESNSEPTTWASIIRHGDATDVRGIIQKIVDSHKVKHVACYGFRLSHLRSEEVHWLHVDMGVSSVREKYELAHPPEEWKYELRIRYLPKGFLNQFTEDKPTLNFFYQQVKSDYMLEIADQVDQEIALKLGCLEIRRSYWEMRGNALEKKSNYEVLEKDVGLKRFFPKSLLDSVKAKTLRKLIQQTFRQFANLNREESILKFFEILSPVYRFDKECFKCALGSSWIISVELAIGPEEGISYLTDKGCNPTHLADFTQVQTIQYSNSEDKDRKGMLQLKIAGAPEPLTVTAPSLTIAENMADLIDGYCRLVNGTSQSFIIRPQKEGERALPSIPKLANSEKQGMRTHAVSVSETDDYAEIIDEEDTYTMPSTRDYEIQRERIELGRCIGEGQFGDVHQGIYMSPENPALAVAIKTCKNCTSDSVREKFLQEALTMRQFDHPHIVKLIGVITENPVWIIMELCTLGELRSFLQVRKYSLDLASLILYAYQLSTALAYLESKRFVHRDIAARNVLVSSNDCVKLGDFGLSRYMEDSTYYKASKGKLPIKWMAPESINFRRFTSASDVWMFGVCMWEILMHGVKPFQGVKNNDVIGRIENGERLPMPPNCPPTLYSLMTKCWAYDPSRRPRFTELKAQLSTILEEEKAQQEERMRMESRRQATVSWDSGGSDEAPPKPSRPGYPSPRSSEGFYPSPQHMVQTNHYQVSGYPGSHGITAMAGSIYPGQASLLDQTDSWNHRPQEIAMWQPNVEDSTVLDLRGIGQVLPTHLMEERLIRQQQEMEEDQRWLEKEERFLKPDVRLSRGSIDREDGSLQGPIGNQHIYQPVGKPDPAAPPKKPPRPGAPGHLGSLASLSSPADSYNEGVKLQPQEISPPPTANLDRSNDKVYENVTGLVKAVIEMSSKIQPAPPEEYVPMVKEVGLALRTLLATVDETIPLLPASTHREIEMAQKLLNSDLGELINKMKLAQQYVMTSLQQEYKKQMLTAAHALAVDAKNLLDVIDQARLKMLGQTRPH

[4] = test system: Fibrinogen (Alexa647-labelled); assay: fibrinogen binders on compound microarrays, profiling panel, artefact control for SMM control-protein annotation, biochemical, small-molecule microarray, 635/667 nm fluorescence (AID 1131); settings: fibrinogen-A647 binding fluorescence, higher = more signal;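 further: z-score merges 667 nm fluorescence with per-spot signal-to-noise over triplicate slides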
[5] = target: Follistatin (Homo sapiens) (UniProt P19883); assay: follistatin binders on small-molecule microarrays, primary screen, biochemical, small-molecule microarray, 635/667 nm fluorescence (AID 1132); settings: FST binding, 635 nm fluorescence, higher = more signal
Follistatin (Homo sapiens), sequence (P19883 whole entry, looked up): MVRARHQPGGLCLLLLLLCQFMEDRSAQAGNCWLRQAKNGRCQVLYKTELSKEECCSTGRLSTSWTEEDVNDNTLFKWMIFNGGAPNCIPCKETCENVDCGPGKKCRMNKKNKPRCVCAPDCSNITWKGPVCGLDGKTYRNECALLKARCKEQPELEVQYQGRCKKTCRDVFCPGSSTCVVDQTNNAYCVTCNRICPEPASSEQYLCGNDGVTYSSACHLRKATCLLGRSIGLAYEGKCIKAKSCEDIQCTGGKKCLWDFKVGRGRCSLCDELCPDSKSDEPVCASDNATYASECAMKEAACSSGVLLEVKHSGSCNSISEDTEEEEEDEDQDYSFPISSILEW

[6] = target: Fibroblast growth factor 2 (Homo sapiens) (UniProt P09038); assay: FGF2 binders on small-molecule microarrays, primary screen, biochemical, small-molecule microarray, 635/667 nm fluorescence (AID 1133); settings: small-molecule microarray binding, FGF2, fluorescence 635/667; higher = more signal
Fibroblast growth factor 2 (Homo sapiens), sequence (P09038 whole entry, looked up): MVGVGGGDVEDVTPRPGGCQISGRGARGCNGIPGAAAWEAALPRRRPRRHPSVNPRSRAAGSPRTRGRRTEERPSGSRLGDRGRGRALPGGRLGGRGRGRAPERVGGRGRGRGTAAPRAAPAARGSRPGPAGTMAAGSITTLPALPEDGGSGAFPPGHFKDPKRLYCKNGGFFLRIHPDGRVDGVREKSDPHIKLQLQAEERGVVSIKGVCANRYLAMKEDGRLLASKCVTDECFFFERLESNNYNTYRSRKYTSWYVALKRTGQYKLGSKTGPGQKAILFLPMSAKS

[7] = mitochondrial membrane potential change in A549 cells, profiling panel, cell-based, JC-1 fluorescence, basal, 24 h, 100 nL (AID 1138); settings: higher = more signal;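 further: A549 lung adenocarcinoma cells under basal conditions with no added stimulus; test concentration not given here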
[8] = test system: Lefty1; assay: Lefty1 binders on small-molecule microarrays, primary screen, biochemical, small-molecule microarray, 635/667 nm fluorescence (AID 1139); settings: small-molecule microarray binding, fluorescence 635/667; higher = more signal
[9] = test system: wheat germ agglutinin (Triticum aestivum), Alexa647-labelled; assay: wheat germ agglutinin binders on compound microarrays, profiling panel, artefact control for SMM control-protein annotation, biochemical, small-molecule microarray, 635/667 nm fluorescence (AID 1140); settings: WGA-A647 binding, 635 nm fluorescence, higher = more signal;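 further: score merges 667 nm feature emission with signal to noise over triplicate slides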
[10] = target: Luciferin 4-monooxygenase (Photinus pyralis) (UniProt P08659); assay: firefly luciferase enzyme inhibitors, primary screen, biochemical, luminescence, purified enzyme, 2006 set (AID 1141); settings: SteadyGlo luminescence, 30 min, higher = more signal, called active from +8 up or from −8 down;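 further: cell-free assay with purified firefly luciferase at 100 ng per well in PBS; test concentration not given here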
Luciferin 4-monooxygenase (Photinus pyralis), sequence (P08659 whole entry, looked up): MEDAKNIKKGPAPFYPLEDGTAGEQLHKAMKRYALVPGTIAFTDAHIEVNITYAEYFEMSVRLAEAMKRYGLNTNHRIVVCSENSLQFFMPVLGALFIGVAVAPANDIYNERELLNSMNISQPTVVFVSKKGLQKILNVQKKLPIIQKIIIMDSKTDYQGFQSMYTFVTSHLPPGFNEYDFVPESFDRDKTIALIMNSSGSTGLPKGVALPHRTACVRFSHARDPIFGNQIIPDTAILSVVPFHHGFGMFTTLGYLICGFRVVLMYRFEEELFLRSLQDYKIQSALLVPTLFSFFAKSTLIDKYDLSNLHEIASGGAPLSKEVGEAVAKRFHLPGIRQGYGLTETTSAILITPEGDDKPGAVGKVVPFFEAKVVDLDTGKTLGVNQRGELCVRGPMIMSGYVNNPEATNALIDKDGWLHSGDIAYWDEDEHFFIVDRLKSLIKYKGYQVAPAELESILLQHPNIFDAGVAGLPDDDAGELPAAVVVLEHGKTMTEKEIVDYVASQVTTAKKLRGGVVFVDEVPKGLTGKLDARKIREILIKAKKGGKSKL

SMILES	composite z-score [1]	composite z-score [2]	composite z-score [3]	composite z-score [4]	composite z-score [5]	composite z-score [6]	z-score [7]	composite z-score [8]	composite z-score [9]	z-score [10]
COC(=O)[C@@]1(Cc2ccc(F)cc2)[C@H]2c3cc(C(=O)N(C)C)n(CCCNc4ccc(C(F)(F)F)cc4Cl)c3C[C@H]2CN1C(=O)c1ccccc1	2.17	1.24	0.903	1.01	0.543	-0.123	0.284	0.0748	1.3	0.579 (inactive)
CCCNC(=O)[C@@]1(C)c2ccccc2C(=O)N(Cc2cc(C(F)(F)F)cc(C(F)(F)F)c2)[C@H]1c1ccc(CO)cc1	2.41	0.903	0.147	0.267	0.127	0.68	-0.704	-0.524	0.463	0.517 (inactive)
COc1ccc(C(O)C2C=CC3C(=O)N(c4ccccc4)C(=O)C3N2Nc2ccccc2)c2ccccc12 (stereo not given)	2.08	1.12	0.592	-0.833	0.037	-0.702	-0.284	-0.0743	0.285	-0.597 (inactive)
O=C1OCCC/C=C\[C@H]2OC34C=CCN(Cn5nnc6ccccc65)C(=O)[C@H]3N(CCCO)C(=O)[C@@H]4C12 (stereo not given in full)	3.1	-0.162	-0.0245	-1.94	-0.99	-1.06	-0.275	-0.517	-0.107	0.656 (inactive)
CO[C@H]1O[C@H](CO)[C@@H](OC(=O)Nc2ccc(C(F)(F)F)cc2)[C@H](OC(=O)Nc2ccccc2)[C@@H]1OC(=O)Nc1ccccc1	0.817	1.18	0.132	0.944	1.21	0.21	-0.191	0.41	0.58	-0.72 (inactive)
COc1ccc([Si](C)(C)[C@@H]2[C@@H](CCO)O[C@]3(C(=O)N(Cc4cccc(N(C=O)c5ccccc5)c4)c4ccccc43)[C@H]2C)cc1	1.25	1.04	0.228	0.508	1.18	0.598	-0.0337	0.127	0.893	0.505 (inactive)
COc1c(C)cc(-c2cc3c(c(-c4ccccc4)n2)[Si](C(C)C)(C(C)C)O[C@H]3c2ccccc2)cc1C	0.235	-0.26	-0.0638	-0.243	0.145	-0.212	0.125	0.377	0.124	0.407 (inactive)
C=CCN1C(=O)[C@@]2(O[C@@H](CCO)[C@H]([Si](C)(C)c3ccc(OC)cc3)[C@H]2C)c2cc(NC(C)=O)ccc21	1.48	1.21	0.0016	0.818	1.34	1.45	0.921	1.22	0.948	-0.301 (inactive)
COc1ccc([Si](C)(C)[C@@H]2[C@@H](CCO)O[C@]3(C(=O)N(Cc4ccc(N5C(=O)c6cccc7cccc5c67)cc4)c4ccccc43)[C@H]2C)cc1	-0.0225	-0.797	0.138	-0.518	-1.12	-0.753	1.23	-0.536	0.397	-0.604 (inactive)
O=C1O[C@H](c2ccccc2)[C@H](c2ccccc2)N2[C@H]1[C@@H](C(=O)Nc1nc3ccccc3s1)[C@]1(C(=O)Nc3ccc(C#CC4=CCCCC4)cc31)[C@H]2c1ccc(OCCO)cc1	1.62	1.18	0.148	0.831	1.12	0.579	-2.24	0.077	0.916	-3.28 (inactive)
COc1ccc([Si](C)(C)[C@H]2[C@H](CCO)O[C@@]3(C(=O)N(Cc4cccc(N5C(=O)c6cccc7cccc5c67)c4)c4ccccc43)[C@@H]2C)cc1	0.86	0.586	1.02	0.53	-0.16	-0.23	0.325	-0.0439	0.563	0.669 (inactive)
COCCn1c(C(=O)N2CCCC2)cc2c1C[C@H]1CN(C(=O)c3ccccc3)[C@@](Cc3ccc(OC)cc3)(C(=O)OC)[C@@H]21	2.34	1.02	1.89	0.632	0.417	-0.552	0.766	-0.0277	1.06	0.438 (inactive)
O=C1C2C=CC(C(O)c3ccc(B(O)O)cc3)N(Nc3ccc([N+](=O)[O-])cc3)C2C(=O)N1c1ccccc1 (stereo not given)	0.359	1.21	-0.164	0.843	1.13	0.284	0.0898	0.284	1.11	0.491 (inactive)
COC(=O)[C@@]1(Cc2ccc(F)cc2)[C@H]2c3cc(C(=O)N4CCCC4)n(CCc4ccc(OC)c(Br)c4)c3C[C@H]2CN1C(=O)c1ccccc1	2.45	1.22	1.32	0.831	1.08	-0.705	-1.58	0.265	1.38	-0.0863 (inactive)
COC(=O)[C@@]1(Cc2ccc(OC)cc2)[C@H]2c3cc(C(=O)N4CCCC4)n(CCc4ccccn4)c3C[C@H]2CN1C(=O)c1ccccc1	0.0421	0.201	0.579	0.821	-0.29	-0.676	-1.29	-0.91	0.0844	2.15 (inactive)
Cc1cccc(/C=C/C=O)c1	-0.109	-0.115	0.0048	0.458	0.198	-0.163	0.538	-0.119	0.718	-0.953 (inactive)
CCOC(=O)N1C(c2ccc(OCCCO)cc2)=NC(C(=O)OC)N1C(=O)OCC (stereo not given)	0.369	1.2	0.454	0.864	1.31	0.955	-0.541	1.07	0.669	-1.45 (inactive)
